Bioassay records (PubChem)
Sm TGR inh – blocks Schistosoma mansoni thioredoxin glutathione reductase; AID 485364; purified TGR, DTNB reduction, TNB absorbance 405 nm; Potency, µM (highest dose often 114 µM), without a hit: top-dose activity change, negative = inhibition, actives largely listed as inhibitors; 3% of 360,000 active; note: potency is the fitted concentration of half-maximal effect; % is set by controls: 0 for no effect and ±100 for the full control effect; nearly all actives have a fitted effect of over 60% in size
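First, TGR (20 nM dispensed) and NADPH were mixed with compound. Second, a 15 min room-temperature incubation followed. Third, further NADPH and then DTNB were added to start the reaction. Finally, TNB absorbance was monitored kinetically.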
Tb PYK inh – inhibitors of Trypanosoma brucei pyruvate kinase. TbPYK enzyme, Kinase-Glo Plus ATP luminescence, 45 min. Potency, µM (titrated, usually from 76.8 µM), without a hit: at the top dose activity, negative = inhibition, actives largely listed as inhibitors. 0.12% of 410,000 active. AID 624173; note: potency is the fitted concentration of half-maximal effect; % is set by controls: 0 for no effect and ±100 for the full control effect; nearly all actives have a fitted effect of over 50% in size
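Luminescent Kinase-Glo Plus end-point after 45 min room-temperature reaction of T. brucei pyruvate kinase started with 130 uM ADP (final). Buffer TEA 50 mM pH 7.2 with KCl, MgCl2, BSA, Tween-20; titration-based qHTS with fitted concentration-effect curves.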
LmPK inhibitor – blocks Leishmania mexicana pyruvate kinase activity. Potency, µM (series often up to 57.5 µM), for inactives: top-dose activity change, negative = inhibition, most hits filed as inhibitors. 0.37% of 290,000 active. purified LmPK, Kinase-Glo ATP luminescence, 1 h; note: potency is the fitted concentration of half-maximal effect; % is set by controls: 0 for no effect and ±100 for the full control effect
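qHTS format; LmPK 0.1 nM; substrates PEP 0.5 mM and ADP 0.1 mM. One-hour room-temperature incubation, then coupled luciferase luminescence; 0.5 nM enzyme wells mark activation.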
Shiga inhibitor – Shiga toxin inhibition; Vero cells, Shiga toxin protein synthesis inhibition reporter; inhibition, % at 38.7 µM; 9.2% of 290,000 active; in the data active = inhibition mostly above about 28%, no sharp cut-off; inactive = mostly below about 43%; note: 0% is about no effect
Giardia FBPA inh – Giardia lamblia aldolase inhibition. A8B2U2. purified Giardia FBPA. Potency, µM (doses to about 59.6 µM), for the others: at the top dose activity, negative = inhibition, actives largely listed as inhibitors. 0.71% of 290,000 active; note: potency is the fitted concentration of half-maximal effect; % is set by controls: 0 for no effect and ±100 for the full control effect; nearly all actives have a fitted effect of over 55% in size
Target sequence (A8B2U2 whole entry, looked up): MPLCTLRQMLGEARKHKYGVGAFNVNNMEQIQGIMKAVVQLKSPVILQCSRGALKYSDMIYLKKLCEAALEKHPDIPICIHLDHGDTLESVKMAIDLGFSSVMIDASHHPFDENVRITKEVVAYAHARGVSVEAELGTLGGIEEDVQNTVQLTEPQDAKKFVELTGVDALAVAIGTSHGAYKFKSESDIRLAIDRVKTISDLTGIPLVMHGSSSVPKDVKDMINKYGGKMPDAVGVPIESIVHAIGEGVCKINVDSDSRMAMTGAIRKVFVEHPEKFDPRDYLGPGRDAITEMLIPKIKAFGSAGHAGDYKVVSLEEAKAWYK
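40 nM FBPA preincubated 10 min at RT with compound (up to 57.5 uM final), then substrate plus GAPDH/TPI/NAD/arsenate coupling and diaphorase/resazurin added. Fluorescence read after 20 min at RT, 525/598 nm.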
CHX counter – counter-screen hit for Shiga toxin inhibitors, cycloheximide. cell reporter, cycloheximide protein synthesis inhibition counterscreen. max response, %. 12% of 300,000 active; in the data active = max response mostly above about 13%, no sharp cut-off; inactive = mostly below about 14%; note: read at 38.3 µM for the half of the compounds with a filed dose; 0% is about no effect
Numbers without * were called inactive; ? = inconclusive; / = no result shown; + = active, no number; ! = not confirmed by another sample; [ ] = remark or other dose. The full list was thinned out, with hits kept by preference. Unless noted, calls come from the whole dose curve; as a rule, active = well fitted curve in the direction sought with a large enough effect; inconclusive = small, poorly fitted or top-dose-only effect, or another doubt; inactive = no such curve, though single readings can be large; an effect the other way counts as inactive or inconclusive.

SMILES	Sm TGR inh	Tb PYK inh	LmPK inhibitor	Shiga inhibitor	Giardia FBPA inh	CHX counter
CC1(C(=O)NCc2cc(F)cc(C(F)(F)F)c2)C=CC2(CCCCC2)N1C(=O)c1ccccc1 (stereo unspecified)	-14.6%	-2.2%	1.9%	-6.5	6.6%	-1.2
CCCCNC(=O)C(c1ccc(OCC(=O)OC)c(C(=O)OC)c1)N(Cc1ccccc1)C(=O)CCCCCN1C(=O)NC(c2ccc(-c3ccccc3)cc2)C(C(=O)OCc2ccccc2)=C1C (stereo unspecified)	/	/	/	/	5.2%	/
C/C(CC(=O)Nc1ccc(Cl)c(C(F)(F)F)c1)=N\NC(=O)c1cnccn1	-1.4%	-3.4%	-1.8%	74.2*	1.8%	41.2*
O=C(Nc1ccc(OC(F)(F)F)cc1)c1cnccn1	5.4%	1.1%	-6.8%	101.2*	3.2%	55.0*
COc1ccc(NC(=O)c2oc3ccccc3c2C)c(OC)c1	9.2%	-6.1%	0.7%	46.5*	-10.7%	16.1*
O=C1C[C@H](c2ccccc2)[C@@H](c2ccc(Br)cc2)O1	/	/	/	/	-0.2%[12.9 µM]	/
C#CCCCO/N=C1/[C@H]2O[C@@H]2[C@@H](O)[C@H]2[C@H]1CCn1c(=O)n(C)c(=O)n12	/	/	/	/	3.8%[12.9 µM]	/
Cc1ccc2c(c1)C(=O)C(=O)N2CCCOc1ccccc1	-7.2%[57.1 µM]	-31.1%	-1.4%	26.0	-5.9%	13.5*
CCOC(=O)C1=C(COC(=O)[C@@H]2CCCN2S(=O)(=O)c2ccc(C)cc2)NC(=O)NC1C (stereo partly specified)	-3.8%	-1.3%	1.1%	9.8	/	12.1*
Cc1ccc(S(=O)(=O)N2CCN(S(=O)(=O)N3CCCCC3)CC2)cc1	2.5%	-3.9%	-1.1%	9.2	3.7%	3.6
CCCNC(=O)N1[C@H](c2cccs2)[C@@H](C)C(=O)[C@@H](C)[C@@H]1c1cccs1	7.9%	5.7%	/	/	/	/
CCC(C)NC(=O)Cc1ccc(-c2ccccc2)cc1 (stereo unspecified)	26.1%	-2.3%	1.0%	15.8	1.4%	23.1*
COc1cccc(C(C)(O)c2nc(-c3cccs3)cs2)c1 (stereo unspecified)	/	1.5%	/	/	/	/
Cc1occc1C(=O)N1CCCC(N2CCN(c3cccc(Cl)c3)CC2)C1 (stereo unspecified)	-35.4%	1.1%	0.9%	9.1	/	1.5
Cc1cccc(NC(=S)NNC(=O)c2ccco2)c1	-4.8%	-16.3%	2.7%	+	24.2%	22.9*
CCN(CC)C(=O)CCCSc1nnc(Nc2ccccc2F)s1	1.2%	5.7%	-17.4%	85.3*	-9.4%	44.5*
O=C(NCc1ccccc1F)C1CCCN1S(=O)(=O)c1ccc(Cl)cc1 (stereo unspecified)	2.4%	-13.9%	-1.3%	-6.5	-0.9%	-2.2
O=S(=O)(Cc1cc(-c2ccc(Cl)cc2)no1)c1ccccc1	-6.0%	-8.0%	0.6%	44.2*	-3.3%	38.0*
CCN(CC)Cc1oc(-c2ccccc2)cc1C(=O)O	50.1µM*	5.8%	3.8%	22.1	0.3%	-2.6
O=C(Oc1ccc(/C=N/NC(=O)c2ccccn2)cc1)c1cccc(F)c1	/	6.5%	/	/	/	/
CN(C)/C=C1\N=C(c2ccc(Cl)cc2Cl)OC1=O	-5.6%	1.5%	-1.0%	19.9	1.8%	20.8*
O=C(NC1CCCCCC1)c1cc2ccccc2oc1=O	-2.1%	-9.8%	-0.9%	43.3*	16.2%	42.6*
Cc1ccc(-c2nnn(CC(=O)N(Cc3ccccc3F)C(C(=O)NC3CCCC3)c3ccncc3)n2)o1 (stereo unspecified)	39.8µM*	-23.9%	11.7%	18.3	-4.8%	-4.9
O=C(Nc1ccc(-c2nc3ccccc3o2)cc1)c1ccc(N2C(=O)C3C4C=CC(C4)C3C2=O)cc1 (stereo unspecified)	-2.8%	1.9%	1.7%	41.7*	7.9%	22.1*
CCc1ccc(OCC(=O)N/N=C(\C)c2ccc(O)cc2O)cc1	23.7%	5.6%	0.1%	-9.6	19.0%	-2.4
SMILES	Sm TGR inh	Tb PYK inh	LmPK inhibitor	Shiga inhibitor	Giardia FBPA inh	CHX counter
Cc1cc(C)c(NC(=O)CN)c(C)c1	1.2%	0.5%	0.3%	6.7	-0.4%	0.9
CCC(C)c1ccc(NC(=S)NCc2ccccc2OC)cc1 (stereo unspecified)	/	11.0%	-0.2%	38.8	1.1%	8.2
COc1ccc(N=C2SCC(c3ccccc3)=NN2C)cc1	10.0%	-2.1%	1.2%	31.9	-1.8%	28.9*
COc1ccc(C(=O)N2CCCC(CNC(=O)c3ccccc3Cl)C2)o1 (stereo unspecified)	?	6.5%	0.8%	20.1	/	18.5*
CC1CCC2(CC1)NC(=O)N(Cc1cc(=O)n3ccsc3n1)C2=O (stereo unspecified)	-5.0%	2.0%	-0.2%	-1.3	5.1%	-2.7
Cc1ccsc1/C=N/NC(=O)c1nnn(-c2nonc2N)c1C	1.3%	0.1%	5.9%	19.8	1.0%	11.6*
Cc1ccc(C(=O)c2cn[nH]c2-c2cc(Cl)ccc2O)cc1	5.8%	?	-2.0%	7.0	-19.0%	-1.3
COc1ccc(C(=O)/C=C/Nc2ccc(S(N)(=O)=O)cc2)cc1OC	-4.2%	3.8%	-1.2%	31.7	3.2%	14.0*
Cc1cccc(-c2nc3c4ccccc4nc(N4CCN(c5cccc(Cl)c5)CC4)n3n2)c1	-0.4%	19.8%	/	/	/	/
